Reference: PubChem BioAssay (NCI)
Compounds without any hit were thinned out: in the full panel of roughly 83,000, 20% have a hit.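 A percent growth of 40 corresponds to 60% growth inhibition; 0 means no net growth; -100 means all cells died. Active threshold: below 10.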 Values without a mark were called inactive. Activity calls are given as the source filed them.

Assays:
Assay in all cases: NCI-60 one-dose screen, 48 h (100 = growth as untreated, 0 = no growth, -100 = all killed)
Details in all cases: 10 µM unless noted
HCT-15 colon = test system: HCT-15 colon
HT29 colon = test system: HT29 colon
SNB-75 CNS = test system: SNB-75 CNS
SNB-19 CNS = test system: SNB-19 CNS
U251 CNS = test system: U251 CNS
PC-3 prostate = test system: PC-3 prostate
SK-MEL-5 melanoma = test system: SK-MEL-5 melanoma
UACC-62 melanoma = test system: UACC-62 melanoma
LOX IMVI melanoma = test system: LOX IMVI melanoma
SK-MEL-28 melanoma = test system: SK-MEL-28 melanoma

Row | Compound | growth (HCT-15 colon) | growth (HT29 colon) | growth (SNB-75 CNS) | growth (SNB-19 CNS) | growth (U251 CNS) | growth (PC-3 prostate) | growth (SK-MEL-5 melanoma) | growth (UACC-62 melanoma) | growth (LOX IMVI melanoma) | growth (SK-MEL-28 melanoma)
1 | O=C1CC(c2ccc3c(c2)OCO3)c2ncn(-c3ccc(Cl)cc3)c2N1 (stereo not given) | 24.2% | 10.9% | 30.1% | 47.8% | 21.9% | 45.1% | 24.8% | 34.4% | 51.7% | 55.4%
2 | Cc1nn(-c2ccccc2)c2c1N=c1s/c(=C\c3cn(-c4ccccc4)nc3-c3ccc(Cl)cc3)c(=O)n1C(C)N2 (stereo not given) | 85.8% | 94.3% | 86.4% | 98.9% | 85.2% | 82.4% | 85% | 106% | 87.6% | 118%
3 | Cc1cnc(NC(=O)Nc2cc(Br)c(C)cc2OC[C@@H]2CNCCO2)cn1 | 6.54% (active) | -6.22% (active) | 26.5% | 39.7% | 11.7% | 39.7% | -92.2% (active) | 12.2% | -78% (active) | -88.7% (active)
4 | O=C1CC(c2cccc(F)c2)c2c(n[nH]c2-c2ccc(Cl)cc2)N1 (stereo not given) | 92.5% | 81.1% | 97.3% | 99.3% | 86.1% | 80.5% | 87.1% | 86.2% | 96.9% | 107%
5 | Cc1ccccc1Nc1nc2nonc2nc1Nc1cccc(C)c1C | 44.8% | 46.9% | 75.8% | 52.7% | 29.9% | 42.2% | 5.63% (active) | 22.8% | 54% | 79.7%
6 | CCOC(=O)C1=C(C)N=C2Sc3cccc(OC)c3N2[C@H]1c1ccccn1 | 104% | 97.3% | 93.7% | 96.8% | 96.4% | 88.3% | 101% | 87.1% | 96.7% | 119%
7 | N#CC1(C#N)C(c2cccs2)NC(c2cccs2)C1(C#N)C#N (stereo not given) | 94.5% | 103% | 75.1% | 106% | 104% | 94.6% | 114% | 101% | 93.9% | 109%
8 | O=C1NC(=O)C(c2cnc3ccccn23)=C1c1cn2c3c(cc(F)cc13)CN(C(=O)N1CCCCC1)CC2 | 56.7% | 22.9% | 37.4% | 71.1% | 36.3% | 41.8% | 32.8% | 40.1% | 27.5% | 76.8%
9 | Cn1ncc(Cl)c1-c1cc(C(=O)N[C@H](CN)Cc2cccc(F)c2)sc1Cl | 16.9% | 0.334% (active) | -46.2% (active) | 9.05% (active) | -45.2% (active) | 9.61% (active) | -96.1% (active) | -19.5% (active) | -51.9% (active) | -72.7% (active)
10 | O=C(NOCCO)c1ccc2cncn2c1Nc1ccc(I)cc1F | 66.7% | 9.38% (active) | 81.1% | 57.8% | 40.4% | 81% | 47% | 3.07% (active) | 19.9% | 3.91% (active)
11 | CCCCN1C(=O)c2cccc3c(-c4ccc5c(c4)ncn5C4CCCCC4)ccc(c23)C1=O | 106% | 84.1% | 92.3% | 106% | 98.3% | 94.3% | 107% | 92.8% | 102% | 117%
12 | CC(=O)O[C@]1(C)C[C@H](O)[C@]2(O)C=CO[C@H](O[C@@H]3O[C@H](CO)[C@@H](O)[C@H](O)[C@H]3O)[C@@H]21 | 99.1% | 103% | 83.3% | 99.6% | 99.8% | 103% | 103% | 100% | 105% | 112%
13 | Clc1ccc2c(NCCNc3nc(N4CCCC4)nc4ccccc34)ccnc2c1 | -34.5% (active) | -27.2% (active) | 12.5% | 25.1% | -44% (active) | 21.9% | -97.1% (active) | -56.6% (active) | -85.7% (active) | -54.2% (active)
14 | Cc1cc(N2CCOCC2)nc(N(CCNc2ccnc3cc(Cl)ccc23)Cc2cccs2)n1 | 17.8% | -43.1% (active) | -18.1% (active) | 56.5% | -10.5% (active) | 24.4% | -4.8% (active) | -24.6% (active) | -72.1% (active) | 11.6%
15 | CCn1c(-c2nonc2N)nc2c(C#CC(C)(C)O)ncc(OC[C@H]3CCCNC3)c21 | 82.4% | 56.2% | 2.75% (active) | 67.8% | 41.8% | 56.1% | 91.7% | 79.8% | 44.1% | 45.8%
16 | COc1ccc2nc3cc(Cl)ccc3c(Nc3ccc(N(C)C)cc3)c2c1 | 91.1% | 72.1% | 111% | 101% | 93.5% | 85.4% | 100% | 98.1% | 88.8% | 112%
17 | CN1CCN(CC(=O)Nc2ccc(-c3nc4ccccc4s3)cc2)CC1 | 52.9% | 39.6% | 73.1% | 89.7% | 67.5% | 83.6% | 73.7% | -35.8% (active) | -33.7% (active) | 33.8%
18 | c1cn2cc(-c3ccc4cn[nH]c4c3)nc(Nc3ccc(N4CCOCC4)cc3)c2n1 | 66.5% | 32.7% | -3.9% (active) | 50.3% | 41.5% | 43.3% | 71.4% | 53.3% | 56.4% | 63%
19 | NC1=Nc2ccccc2N(O)N1 | 105% | 90.6% | 78.5% | 108% | 98.6% | 95.1% | 105% | 102% | 96.8% | 100%
20 | O=C(c1c(F)ccc(NS(=O)(=O)N2CC[C@@H](F)C2)c1F)c1c[nH]c2ncc(-c3cnc(C4CC4)nc3)cc12 | 44.1% | 3.81% (active) | 37.7% | 52.8% | 42.4% | 46.5% | 22% | -22.9% (active) | 15.9% | -5.44% (active)
21 | COc1cc2c(cc1O)c(=O)n(CCN(C)C)c1c3cc4c(cc3ncc21)OCO4 | 2.84% (active) | 8.08% (active) | -37.2% (active) | -0.441% (active) | -49% (active) | -9.82% (active) | -50.9% (active) | -54.2% (active) | -56.3% (active) | -7.55% (active)
22 | CC1(O)CC(c2nc(-c3ccc4ccc(-c5ccccc5)nc4c3)c3c(N)nccn23)C1 (stereo not given) | 21.1% | 5.34% (active) | 32% | 64.7% | 56.7% | 35.3% | 15% | 39.9% | 34.7% | 40.7%
23 | O=C(COc1cccc(/C=C2\Cc3ccc(Cl)cc3C2=O)c1)Nc1nccs1 | 91.9% | 102% | 76.6% | 85.9% | 96.7% | 88% | 93.1% | 84.2% | 78% | 124%
24 | CC(C)NC[C@@H](C(=O)N1CCN(c2ncnc3c2[C@H](C)C[C@H]3O)CC1)c1ccc(Cl)cc1 | 71.2% | 27.4% | 8.53% (active) | 26.7% | 28.4% | 33% | 72.4% | 44.6% | 66.8% | 55.6%
25 | CC(C)(C)C(=O)OCOP(=O)(OCOC(=O)C(C)(C)C)C1CCCN(OC(=O)c2ccccc2)C1=O (stereo not given) | 28.6% | 5.75% (active) | 73.1% | 14% | 6.63% (active) | 49.7% | -28% (active) | 4.95% (active) | 40.1% | -11.1% (active)
26 | CC(C)n1c(NCCc2ccc(O)c(O)c2)nc2c1c(=O)n(C)c(=O)n2C | 98.8% | 98.1% | 80.2% | 101% | 97.5% | 89.3% | 92.8% | 94.4% | 95.2% | 102%
27 | CC(N)C(Cc1ccccc1)c1ccc(Cl)cc1 (stereo not given) | 101% | 76.8% | 70.4% | 92% | 86.4% | 68% | 93.3% | 93.2% | 90.1% | 96.7%
